# The supplement of paper PMC8728848
# This is one part of a sample in which the strongest signals are shown more often than they occur.
# How the values were obtained:
# Test in all cases: glycan array binding signal (z-score within array); higher = stronger binding
# Settings in all cases: glycan notation: IUPAC condensed, linker removed
# [1] = test system: Fuc(a1-3)[Gal(b1-4)]GlcNAc(b1-6)[Gal(b1-3)GlcNAc(b1-3)]Gal(b1-4)Glc
# Procedure, shortened: (§1)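 Negative Z-scores can be read as non-binding. The Z-score is calculated within each array and then averaged across arrays of one protein sequence at different concentrations or buffers and across linkers. Arrays, 3228 in all, were curated from the Consortium for Functional Glycomics database and kept only where the protein sequence was available.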
# [2] = test system: Fuc(a1-3)[Gal(b1-4)]GlcNAc(b1-3)Gal(b1-4)[Fuc(a1-3)]GlcNAc(b1-3)Gal(b1-4)[Fuc(a1-3)]GlcNAc
# Procedure, shortened: as §1
# [3] = test system: Fuc(a1-3)[Gal(b1-4)]GlcNAc(b1-6)GalNAc
# Procedure, shortened: as §1
# [4] = test system: Fuc(a1-3)[Gal(b1-4)]GlcNAc6S
# Procedure, shortened: as §1
# [5] = test system: Fuc(a1-3)[Gal(b1-4)]GlcNAc(b1-3)Gal(b1-4)[Fuc(a1-3)]GlcNAc
# Procedure, shortened: as §1
# [6] = test system: Fuc(a1-3)[Gal(b1-4)]GlcNAc
# Procedure, shortened: as §1
# [7] = test system: Fuc(a1-3)[Gal(b1-4)]GlcNAc(b1-3)Gal(b1-3)[Fuc(a1-4)]GlcNAc
# Procedure, shortened: as §1
# [8] = test system: Fuc(a1-3)[Gal3S(b1-4)]Glc6S
# Procedure, shortened: as §1
# [9] = test system: Fuc(a1-3)[Gal(b1-4)]GlcNAc(b1-4)Gal(b1-4)[Fuc(a1-3)]GlcNAc
# Procedure, shortened: as §1
# [10] = test system: Fuc(a1-3)[Gal(b1-4)]GlcNAc(b1-4)Gal(b1-4)[Fuc(a1-3)]GlcNAc(b1-4)Gal(b1-4)[Fuc(a1-3)]GlcNAc
# Procedure, shortened: as §1
# Chain of SRLC (Mus musculus), Q8VIF6 (Q8VIF6 other isoform, or with tags, fused parts or gaps): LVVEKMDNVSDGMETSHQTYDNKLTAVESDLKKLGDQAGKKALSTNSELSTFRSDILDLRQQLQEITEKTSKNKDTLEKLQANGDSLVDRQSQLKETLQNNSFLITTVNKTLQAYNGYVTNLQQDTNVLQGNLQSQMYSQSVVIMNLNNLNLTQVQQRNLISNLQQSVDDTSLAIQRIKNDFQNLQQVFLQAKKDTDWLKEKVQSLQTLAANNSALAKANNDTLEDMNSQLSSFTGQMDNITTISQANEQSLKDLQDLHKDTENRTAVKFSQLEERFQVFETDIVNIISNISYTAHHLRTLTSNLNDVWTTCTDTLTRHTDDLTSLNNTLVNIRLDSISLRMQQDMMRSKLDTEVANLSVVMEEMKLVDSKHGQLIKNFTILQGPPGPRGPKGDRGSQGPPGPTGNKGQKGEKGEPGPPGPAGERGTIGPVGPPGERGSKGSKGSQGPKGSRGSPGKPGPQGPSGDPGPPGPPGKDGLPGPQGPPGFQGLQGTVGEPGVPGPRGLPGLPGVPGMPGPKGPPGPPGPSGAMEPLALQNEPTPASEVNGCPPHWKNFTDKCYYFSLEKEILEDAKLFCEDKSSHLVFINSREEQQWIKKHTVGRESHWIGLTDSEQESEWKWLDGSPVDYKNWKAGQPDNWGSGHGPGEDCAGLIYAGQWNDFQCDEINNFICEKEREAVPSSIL
# Chain of Avaren (Actinomycete K97) (chain, as listed by the source): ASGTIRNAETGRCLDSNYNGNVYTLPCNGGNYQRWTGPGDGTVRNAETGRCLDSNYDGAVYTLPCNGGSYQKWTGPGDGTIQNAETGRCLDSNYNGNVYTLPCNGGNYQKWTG
# Chain of CHT (Homo sapiens) (chain, as listed by the source): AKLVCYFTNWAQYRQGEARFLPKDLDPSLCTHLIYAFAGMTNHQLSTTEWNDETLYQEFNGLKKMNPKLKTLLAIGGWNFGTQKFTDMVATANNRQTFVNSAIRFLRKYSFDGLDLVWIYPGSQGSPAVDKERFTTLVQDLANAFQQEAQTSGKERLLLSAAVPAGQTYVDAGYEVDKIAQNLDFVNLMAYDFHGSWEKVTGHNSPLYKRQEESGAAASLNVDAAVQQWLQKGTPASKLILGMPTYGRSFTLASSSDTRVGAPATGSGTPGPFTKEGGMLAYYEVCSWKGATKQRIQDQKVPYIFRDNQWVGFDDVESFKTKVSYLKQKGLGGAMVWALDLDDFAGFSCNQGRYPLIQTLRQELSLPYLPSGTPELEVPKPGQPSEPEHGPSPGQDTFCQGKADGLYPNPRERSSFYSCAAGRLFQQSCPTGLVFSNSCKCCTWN
# Chain of wLAT-1A (Homo sapiens), Q01650 (Q01650 whole entry): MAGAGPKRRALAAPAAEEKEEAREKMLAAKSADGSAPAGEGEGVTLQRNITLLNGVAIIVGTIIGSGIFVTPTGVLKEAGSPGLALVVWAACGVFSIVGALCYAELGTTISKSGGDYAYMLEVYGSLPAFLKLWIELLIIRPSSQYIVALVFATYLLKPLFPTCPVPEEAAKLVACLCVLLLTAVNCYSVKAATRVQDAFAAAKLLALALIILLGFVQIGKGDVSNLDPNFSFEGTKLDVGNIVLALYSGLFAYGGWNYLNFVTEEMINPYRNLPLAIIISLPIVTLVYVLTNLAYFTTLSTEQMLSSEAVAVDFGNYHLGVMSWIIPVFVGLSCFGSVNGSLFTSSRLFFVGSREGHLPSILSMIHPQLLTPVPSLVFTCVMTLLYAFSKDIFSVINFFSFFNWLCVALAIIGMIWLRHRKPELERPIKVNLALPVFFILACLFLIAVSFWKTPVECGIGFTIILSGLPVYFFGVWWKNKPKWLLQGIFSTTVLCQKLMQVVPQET
# Chain of CHI3L1 (Homo sapiens), P36222 (P36222 whole entry): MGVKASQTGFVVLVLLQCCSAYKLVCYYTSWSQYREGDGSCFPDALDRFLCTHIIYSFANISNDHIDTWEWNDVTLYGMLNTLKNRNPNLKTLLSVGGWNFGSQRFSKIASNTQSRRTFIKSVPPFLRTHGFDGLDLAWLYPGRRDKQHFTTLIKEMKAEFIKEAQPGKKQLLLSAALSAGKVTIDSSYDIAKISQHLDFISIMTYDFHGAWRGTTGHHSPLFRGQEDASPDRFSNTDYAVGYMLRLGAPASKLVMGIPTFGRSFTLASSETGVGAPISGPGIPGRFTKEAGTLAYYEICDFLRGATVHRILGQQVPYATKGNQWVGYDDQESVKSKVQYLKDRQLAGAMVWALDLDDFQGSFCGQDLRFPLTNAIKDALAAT
# Chain of Regenerating Gene IV (Homo sapiens), Q9BYZ8 (Q9BYZ8 whole entry, looked up): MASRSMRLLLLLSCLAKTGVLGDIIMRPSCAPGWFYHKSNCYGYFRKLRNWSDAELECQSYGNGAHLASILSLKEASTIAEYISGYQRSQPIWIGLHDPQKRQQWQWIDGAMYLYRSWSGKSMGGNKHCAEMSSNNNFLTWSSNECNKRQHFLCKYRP
# Chain of C3b (Homo sapiens), P01024 (P01024 23-667): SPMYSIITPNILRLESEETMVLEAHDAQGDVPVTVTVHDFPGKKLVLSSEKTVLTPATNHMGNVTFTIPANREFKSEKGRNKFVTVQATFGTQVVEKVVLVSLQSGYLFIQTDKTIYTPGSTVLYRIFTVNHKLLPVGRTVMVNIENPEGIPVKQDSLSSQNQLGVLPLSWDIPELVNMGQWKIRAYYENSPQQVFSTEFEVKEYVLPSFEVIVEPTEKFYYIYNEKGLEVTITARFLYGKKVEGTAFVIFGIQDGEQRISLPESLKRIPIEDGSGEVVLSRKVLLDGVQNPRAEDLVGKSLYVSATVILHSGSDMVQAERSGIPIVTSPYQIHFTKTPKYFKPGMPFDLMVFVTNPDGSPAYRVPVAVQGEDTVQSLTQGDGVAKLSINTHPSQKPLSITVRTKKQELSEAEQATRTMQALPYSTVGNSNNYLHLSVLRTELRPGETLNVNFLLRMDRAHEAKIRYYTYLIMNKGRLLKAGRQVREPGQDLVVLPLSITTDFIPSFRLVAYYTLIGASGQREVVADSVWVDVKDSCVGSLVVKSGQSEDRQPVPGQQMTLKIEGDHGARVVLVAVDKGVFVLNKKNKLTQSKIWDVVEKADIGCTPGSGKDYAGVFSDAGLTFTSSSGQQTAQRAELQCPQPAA
# Chain of Neurocan (Homo sapiens), O14594 (O14594 other isoform, or with tags, fused parts or gaps): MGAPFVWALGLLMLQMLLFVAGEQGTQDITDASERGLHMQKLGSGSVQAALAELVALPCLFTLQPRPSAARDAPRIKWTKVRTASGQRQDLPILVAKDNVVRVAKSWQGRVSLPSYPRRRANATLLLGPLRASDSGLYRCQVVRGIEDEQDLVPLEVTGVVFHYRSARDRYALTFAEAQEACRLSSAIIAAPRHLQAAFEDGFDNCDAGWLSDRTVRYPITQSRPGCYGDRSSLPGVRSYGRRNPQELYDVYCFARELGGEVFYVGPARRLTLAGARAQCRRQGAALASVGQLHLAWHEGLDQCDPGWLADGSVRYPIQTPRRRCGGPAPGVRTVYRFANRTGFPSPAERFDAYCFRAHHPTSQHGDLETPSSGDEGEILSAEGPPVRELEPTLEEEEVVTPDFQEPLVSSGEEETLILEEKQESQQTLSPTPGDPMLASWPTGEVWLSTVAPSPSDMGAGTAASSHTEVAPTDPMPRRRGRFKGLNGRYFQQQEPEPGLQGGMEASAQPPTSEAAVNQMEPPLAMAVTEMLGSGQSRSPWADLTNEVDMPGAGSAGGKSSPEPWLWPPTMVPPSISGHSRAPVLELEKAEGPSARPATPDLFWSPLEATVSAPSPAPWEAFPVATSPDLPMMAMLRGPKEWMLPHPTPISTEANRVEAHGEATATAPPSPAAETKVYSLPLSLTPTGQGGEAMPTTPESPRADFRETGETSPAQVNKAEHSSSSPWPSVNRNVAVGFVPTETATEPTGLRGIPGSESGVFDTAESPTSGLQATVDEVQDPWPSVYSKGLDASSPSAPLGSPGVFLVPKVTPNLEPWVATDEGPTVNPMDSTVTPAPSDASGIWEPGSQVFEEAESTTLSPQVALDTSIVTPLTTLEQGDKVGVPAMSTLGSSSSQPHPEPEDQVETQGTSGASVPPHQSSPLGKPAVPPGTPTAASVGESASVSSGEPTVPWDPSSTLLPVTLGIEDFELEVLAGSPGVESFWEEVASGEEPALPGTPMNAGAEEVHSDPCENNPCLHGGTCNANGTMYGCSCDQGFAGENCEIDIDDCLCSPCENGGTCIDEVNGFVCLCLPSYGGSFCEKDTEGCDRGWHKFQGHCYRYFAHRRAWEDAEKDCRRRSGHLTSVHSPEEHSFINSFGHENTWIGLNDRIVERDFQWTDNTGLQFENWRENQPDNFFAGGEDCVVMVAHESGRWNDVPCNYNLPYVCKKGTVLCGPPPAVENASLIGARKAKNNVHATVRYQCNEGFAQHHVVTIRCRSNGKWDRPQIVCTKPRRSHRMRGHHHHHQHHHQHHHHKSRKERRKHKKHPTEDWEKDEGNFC
# Chain of PILRb (Mus musculus), Q2YSF2 (Q2YSF2 entry or part of it): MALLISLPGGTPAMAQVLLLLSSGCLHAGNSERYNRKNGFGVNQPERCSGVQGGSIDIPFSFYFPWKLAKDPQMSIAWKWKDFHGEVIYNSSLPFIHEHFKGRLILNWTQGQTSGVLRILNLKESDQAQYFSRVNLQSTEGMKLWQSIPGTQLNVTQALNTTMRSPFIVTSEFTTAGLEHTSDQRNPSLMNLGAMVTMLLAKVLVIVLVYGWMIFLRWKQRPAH
substance,measurement,setting,value
"Neurocan (Homo sapiens), O14594",glycan array binding signal (z-score),[1],2.26
"HARE (Homo sapiens), Q8WWQ8",glycan array binding signal (z-score),[2],0.285
Avaren (Actinomycete K97),glycan array binding signal (z-score),[3],-0.094
same,glycan array binding signal (z-score),[4],-0.109
"Siglec-8 (Homo sapiens), Q9NYZ4",glycan array binding signal (z-score),[5],-0.046
same,glycan array binding signal (z-score),[3],-0.063
same,glycan array binding signal (z-score),[4]; mutation: R125K,5.35
same,glycan array binding signal (z-score),[6]; mutation: R125K,-0.361
"Regenerating Gene IV (Homo sapiens), Q9BYZ8",glycan array binding signal (z-score),[4],-0.14
CHT (Homo sapiens),glycan array binding signal (z-score),"[6]; mutation: D138V, E140I",-0.176
"CHI3L1 (Homo sapiens), P36222",glycan array binding signal (z-score),[7],-0.081
"PILRb (Mus musculus), Q2YSF2",glycan array binding signal (z-score),[8],-0.626
"wLAT-1A (Homo sapiens), Q01650",glycan array binding signal (z-score),[8],3.91
"C3b (Homo sapiens), P01024",glycan array binding signal (z-score),[9],-0.595
"SRLC (Mus musculus), Q8VIF6",glycan array binding signal (z-score),[7],4.31
same,glycan array binding signal (z-score),[10],7.13
same,glycan array binding signal (z-score),[9],4.46
same,glycan array binding signal (z-score),[6],6.98
